We go through 9 molecules from PubChem BioAssay (NCI).

The panel holds about 79,000 compounds, 15% with a hit somewhere; the sample as a whole holds those more often. Unmarked numbers belong to inactive results. Activity calls are given as the source filed them. Rule as the data show it: active = growth inhibition above about 70%; inactive = the rest.

Assay [1] is described as follows: NCI Yeast Anticancer Drug Screen. Data for the rad50 strain (AID 155).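 Also: 0% = growth of vehicle-only cultures of the same strain.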 The note with it: S. cerevisiae rad50 strain growth inhibition, hits give high values. In outline: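 Yeast carrying a defined DNA repair defect were exposed to test compounds, and growth was compared with vehicle-treated controls to give percent inhibition.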
A short description of assay [2]: NCI Yeast Anticancer Drug Screen. Data for the mec2-1 strain (AID 157). As to conditions: S. cerevisiae mec2-1 strain, hits give high values. An outline of the steps:
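Using mec2-1 yeast: add compound, measure growth, express inhibition versus vehicle-treated cultures.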

Assay [3] can be described thus: NCI Yeast Anticancer Drug Screen. Data for the sgs1 mgt1 strain (AID 161).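 Also: 0% = growth of cultures given vehicle only.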 As to conditions: S. cerevisiae sgs1 mgt1 strain, hits give high values. In outline: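 Yeast cells carrying a defined DNA-repair defect were exposed to test compounds. Growth inhibition was measured relative to vehicle-treated controls.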
Assay [4] is described as follows: NCI Yeast Anticancer Drug Screen. Data for the cln2 rad14 strain (AID 165).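 Also: 0% = growth equal to vehicle treated cultures.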 As to conditions: S. cerevisiae cln2 rad14 strain, hits give high values. In outline:
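Yeast strain cln2 rad14, bearing defects in cell cycle control and DNA repair, serves as the test system; values reflect growth inhibition compared with vehicle.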

Assay [5] can be described thus: NCI Yeast Anticancer Drug Screen. Data for the bub3 strain (AID 167). The note with it: S. cerevisiae bub3 mutant strain, hits give high values. An outline of the steps:
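Compounds were applied to a genetically altered yeast strain carrying a cell-cycle control defect. Growth inhibition was scored against vehicle-treated controls.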

Assay [6] can be described thus: NCI Yeast Anticancer Drug Screen. Data for the mlh1 rad18 strain (AID 175). The note with it: S. cerevisiae mlh1 rad18 strain growth inhibition, hits give high values. An outline of the steps:
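Steps: expose repair-defective yeast to compound; measure growth; express inhibition against vehicle-treated controls.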

[7] abbreviates: at 5.0 µM (retest, dose inferred, filed as 0.5).
The mark [8] stands for this setting: at 50.0 µM (retest, dose inferred, filed as 5.0).

For `C=C1CCC[C@@H]2[C@@](C)(CC3=CC(=O)C=CC3=O)C(C)CC[C@]12C` (some centres not stated), the growth inhibition in assay [1] (setting [7]) is 39%; in assay [1] (setting [8]) it was 96% (active); in assay [1] (at 50.0 µM), 98.5% (active); in assay [2] (setting [7]), 43%; in assay [2] (setting [8]), 96% (active); in assay [2] (at 50.0 µM), 88.7% (active). For the same molecule, the growth inhibition was 54% in assay [3] (setting [7]); 97% (active) in assay [3] (setting [8]); 98.7% (active) in assay [3] (at 50.0 µM); 7% in assay [4] (setting [7]); 93% (active) in assay [4] (setting [8]); 95.2% (active) in assay [4] (at 50.0 µM). For the same molecule, the growth inhibition in assay [5] (setting [7]) is 27%; in assay [5] (setting [8]) it was 96% (active); in assay [5] (at 50.0 µM) it was 98.6% (active); in assay [6] (setting [7]), 55%; in assay [6] (setting [8]), 95% (active); in assay [6] (at 50.0 µM), 98.5% (active).
For `CSCSCC(CO)NC(=O)/C=C/c1c(C)[nH]c(=O)[nH]c1=O` (configuration not stated), the growth inhibition in assay [1] (setting [7]) was -2%; in assay [1] (setting [8]), 0%; in assay [1] (at 50.0 µM), 92.5% (active); in assay [2] (setting [7]), 1%; in assay [2] (setting [8]), 7%; in assay [2] (at 50.0 µM) it was 94.2% (active). The growth inhibition is 1% in assay [3] (setting [7]); 4% in assay [3] (setting [8]); 93.8% (active) in assay [3] (at 50.0 µM); -3% in assay [4] (setting [7]); -11% in assay [4] (setting [8]); 92.2% (active) in assay [4] (at 50.0 µM). The growth inhibition in assay [5] (setting [7]) was 3%; in assay [5] (setting [8]), 21%; in assay [5] (at 50.0 µM) it was 92.8% (active); in assay [6] (setting [7]), 3%; in assay [6] (setting [8]), 8%; in assay [6] (at 50.0 µM) it was 92.9% (active).
On to `N#CC1CCCC(Cc2ccccc2)(c2ccccc2)C1=O` (configuration not stated), for which the growth inhibition in assay [1] (setting [7]) was -4%; in assay [1] (setting [8]), 93% (active); in assay [1] (at 50.0 µM), 98.8% (active); in assay [2] (setting [7]), -3%; in assay [2] (setting [8]), 95% (active); in assay [2] (at 50.0 µM), 98.1% (active). The growth inhibition in assay [3] (setting [7]) is -2%; in assay [3] (setting [8]), 95% (active); in assay [3] (at 50.0 µM), 98.3% (active); in assay [4] (setting [7]), -1%; in assay [4] (setting [8]), 70% (active); in assay [4] (at 50.0 µM) it was 95% (active). For the same molecule, the growth inhibition was 10% in assay [5] (setting [7]); 96% (active) in assay [5] (setting [8]); 98.7% (active) in assay [5] (at 50.0 µM); -6% in assay [6] (setting [7]); 96% (active) in assay [6] (setting [8]); 97.6% (active) in assay [6] (at 50.0 µM).
As for `C1=C([P+](c2ccccc2)(c2ccccc2)c2ccccc2)CCCC1`, the growth inhibition was 22% in assay [1] (setting [7]); 93% (active) in assay [1] (setting [8]); 89.8% (active) in assay [1] (at 50.0 µM); -2% in assay [2] (setting [7]); 91% (active) in assay [2] (setting [8]); 92.2% (active) in assay [2] (at 50.0 µM). The growth inhibition was 13% in assay [3] (setting [7]); 84% (active) in assay [3] (setting [8]); 88.5% (active) in assay [3] (at 50.0 µM); 24% in assay [4] (setting [7]); 90% (active) in assay [4] (setting [8]); 86.5% (active) in assay [4] (at 50.0 µM). Besides, the growth inhibition in assay [5] (setting [7]) was -8%; in assay [5] (setting [8]) it was 92% (active); in assay [5] (at 50.0 µM) it was 87.5% (active); in assay [6] (setting [7]), 14%; in assay [6] (setting [8]), 91% (active); in assay [6] (at 50.0 µM), 91.9% (active).
`CCCCc1ccc2nccc(N/N=C/c3ccc(OC)c4ccccc34)c2c1`: the growth inhibition in assay [1] (setting [7]) is 1%; in assay [1] (setting [8]) it was 91% (active); in assay [1] (at 50.0 µM) it was 80% (active); in assay [2] (setting [7]) it was -27%; in assay [2] (setting [8]), 89% (active); in assay [2] (at 50.0 µM), 69.3%. For the same molecule, the growth inhibition in assay [3] (setting [7]) was 2%; in assay [3] (setting [8]), 94% (active); in assay [3] (at 50.0 µM), 76.7% (active); in assay [4] (setting [7]), -2%; in assay [4] (setting [8]) it was 73% (active); in assay [4] (at 50.0 µM), 62.4%. The growth inhibition is -4% in assay [5] (setting [7]); 90% (active) in assay [5] (setting [8]); 79% (active) in assay [5] (at 50.0 µM); 1% in assay [6] (setting [7]); 88% (active) in assay [6] (setting [8]); 90.1% (active) in assay [6] (at 50.0 µM).
Regarding `O=C1NN=C(c2ccc(Cl)cc2)CC1C1C(=O)N(c2ccccc2)N=C1c1ccccc1` (configuration not stated), the growth inhibition in assay [1] (setting [7]) was 96% (active); in assay [1] (setting [8]) it was 96% (active); in assay [1] (at 50.0 µM) it was 98.5% (active); in assay [2] (setting [7]), 96% (active); in assay [2] (setting [8]), 98% (active); in assay [2] (at 50.0 µM), 98.9% (active). For the same molecule, the growth inhibition in assay [3] (setting [7]) was 95% (active); in assay [3] (setting [8]), 98% (active); in assay [3] (at 50.0 µM), 99.3% (active); in assay [4] (setting [7]), 88% (active); in assay [4] (setting [8]) it was 97% (active); in assay [4] (at 50.0 µM) it was 96.3% (active). For the same molecule, the growth inhibition in assay [5] (setting [7]) was 97% (active); in assay [5] (setting [8]) it was 95% (active); in assay [5] (at 50.0 µM), 97.8% (active); in assay [6] (setting [7]) it was 97% (active); in assay [6] (setting [8]), 96% (active); in assay [6] (at 50.0 µM), 98.3% (active).
With `C/C=C1\CC(C)(CC)C(C#N)(C#N)C(N)=C1C#N` (configuration not stated), the growth inhibition in assay [1] (setting [7]) was 0%; in assay [1] (setting [8]), -9%; in assay [1] (at 50.0 µM), -5.9%; in assay [2] (setting [7]), -3%; in assay [2] (setting [8]), 0%; in assay [2] (at 50.0 µM), 10.5%. Also, the growth inhibition in assay [3] (setting [7]) is 2%; in assay [3] (setting [8]), -4%; in assay [3] (at 50.0 µM) it was -4.35%; in assay [4] (setting [7]), -9%; in assay [4] (setting [8]) it was -3%; in assay [4] (at 50.0 µM), 3.35%. The growth inhibition in assay [5] (setting [7]) was -3%; in assay [5] (setting [8]), -2%; in assay [5] (at 50.0 µM), 50.9%; in assay [6] (setting [7]), 0%; in assay [6] (setting [8]) it was -9%; in assay [6] (at 50.0 µM) it was -28.7%.
In the case of `O=C1C=CC(=O)N1CCCCCCN1C(=O)C=CC1=O`, the growth inhibition in assay [1] (setting [7]) is 19%; in assay [1] (setting [8]) it was 99% (active); in assay [1] (at 50.0 µM), 99% (active); in assay [2] (setting [7]), 29%; in assay [2] (setting [8]), 100% (active); in assay [2] (at 50.0 µM), 99.3% (active). Also, the growth inhibition was 32% in assay [3] (setting [7]); 99% (active) in assay [3] (setting [8]); 98.8% (active) in assay [3] (at 50.0 µM); 16% in assay [4] (setting [7]); 99% (active) in assay [4] (setting [8]); 99.5% (active) in assay [4] (at 50.0 µM). In addition, the growth inhibition in assay [5] (setting [7]) is 20%; in assay [5] (setting [8]), 97% (active); in assay [5] (at 50.0 µM) it was 99.5% (active); in assay [6] (setting [7]), 38%; in assay [6] (setting [8]), 99% (active); in assay [6] (at 50.0 µM), 99.2% (active).
Take `Cc1cccc(O)c(=O)c1`: the growth inhibition in assay [1] (setting [7]) was 12%; in assay [1] (setting [8]) it was 98% (active); in assay [1] (at 50.0 µM), 99.3% (active); in assay [2] (setting [7]), -5%; in assay [2] (setting [8]), 99% (active); in assay [2] (at 50.0 µM) it was 99.5% (active). The growth inhibition in assay [3] (setting [7]) is 2%; in assay [3] (setting [8]), 98% (active); in assay [3] (at 50.0 µM) it was 99.5% (active); in assay [4] (setting [7]) it was 8%; in assay [4] (setting [8]), 95% (active); in assay [4] (at 50.0 µM), 99.5% (active). In addition, the growth inhibition was 9% in assay [5] (setting [7]); 98% (active) in assay [5] (setting [8]); 99.4% (active) in assay [5] (at 50.0 µM); 9% in assay [6] (setting [7]); 96% (active) in assay [6] (setting [8]); 99.5% (active) in assay [6] (at 50.0 µM).
